The source of these data is PubChem BioAssay (Tox21).

Molecules are shown by their SMILES. Values joined by “and” are separate entries in the source; they are usually repeats but may differ in a detail not shown here. Equal entries are not always repeated. Inconclusive results are not listed. Where a structure was tested more than once in an assay, its records may differ in their call. Active and inactive are the calls of the source. Calls follow the shape of the dose curve; as a rule, active = well fitted curve in the direction sought with a large enough effect in the repeat runs; inconclusive = weak or mixed curves; inactive = no such curve, though single readings can be large; an effect the other way counts as inactive or inconclusive.

In experiment [1] the target is Cytochrome P450 2C9 (Homo sapiens) (UniProt P11712). The experiment can be described thus: Cytochrome P450 Family 2 Subfamily C Member 9 (CYP2C9) small molecule antagonists: luciferase reporter qHTS assay (AID 1671198). Also: potency is read from the fitted curve at half-maximal effect. As to activity change, negative = inhibition: series mostly up to about 120 µM. The procedure, abridged:
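P450-Glo proluciferin substrate with CYP2C9 enzyme; 10 min RT preincubation, then NADPH regeneration 1 h at 37C; luciferin detection reagent 20 min RT, luminescence in relative luminescence units.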
For orientation: In a reporter assay the amount or activity of a reporter protein is the signal.

For experiment [2], the target named is Cytochrome P450 1A2 (Homo sapiens) (UniProt P05177). The experiment can be described thus: Cytochrome P450 Family 1 Subfamily A Member 2 (CYP1A2) small molecule antagonists: luciferase reporter qHTS assay (AID 1671199). Also: potency is read from the fitted curve at half-maximal effect. As to activity change, negative = inhibition: series mostly up to about 120 µM. The procedure, abridged:
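Inhibition of CYP1A2 conversion of proluciferin to luciferin, detected by luminescence. Reaction run 1 h at room temperature with NADPH regeneration after brief compound preincubation.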

In experiment [3] the target is Voltage-gated inwardly rectifying potassium channel KCNH2 (Homo sapiens) (UniProt Q12809). Description: Human Ether-a-go-go-Related Gene (hERG) channel small molecule antagonists: fluorescence cell-based qHTS assay (AID 1671200).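 Also: hERG-expressing U2OS cells given a thallium stimulus after FluxOR II dye loading; series mostly up to about 77 µM.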 Put shortly:
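Channel function was assessed by thallium flux. Cells seeded the previous day and kept at 37 C took up FluxOR II dye over 1 h in the dark at room temperature, then sat another 10 min before stimulation.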
(In general: Block of hERG is tested as a sign of cardiac risk.)

Experiment [4] concerns the target Cytochrome P450 3A4 (Homo sapiens) (UniProt P08684). Description: Cytochrome P450 Family 3 Subfamily A Member 4 (CYP3A4) small molecule antagonists: luciferase reporter qHTS assay (AID 1671201). Also: potency is read from the fitted curve at half-maximal effect. As to activity change, negative = inhibition: series mostly up to about 120 µM. The procedure, abridged:
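Compounds in DMSO were pin-transferred onto CYP3A4 enzyme-substrate mix and held 10 min at room temperature. NADPH regenerating solution started the reaction for 1 h; luciferin detection reagent stopped it, and luminescence was read after 20 min.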
% is scaled to controls: 0 for no effect and ±100 for the full control effect.
Also: nearly all actives have a fitted effect of over 50% in size.

Cytochrome P450 2C9 (Homo sapiens), sequence (P11712 whole entry, looked up): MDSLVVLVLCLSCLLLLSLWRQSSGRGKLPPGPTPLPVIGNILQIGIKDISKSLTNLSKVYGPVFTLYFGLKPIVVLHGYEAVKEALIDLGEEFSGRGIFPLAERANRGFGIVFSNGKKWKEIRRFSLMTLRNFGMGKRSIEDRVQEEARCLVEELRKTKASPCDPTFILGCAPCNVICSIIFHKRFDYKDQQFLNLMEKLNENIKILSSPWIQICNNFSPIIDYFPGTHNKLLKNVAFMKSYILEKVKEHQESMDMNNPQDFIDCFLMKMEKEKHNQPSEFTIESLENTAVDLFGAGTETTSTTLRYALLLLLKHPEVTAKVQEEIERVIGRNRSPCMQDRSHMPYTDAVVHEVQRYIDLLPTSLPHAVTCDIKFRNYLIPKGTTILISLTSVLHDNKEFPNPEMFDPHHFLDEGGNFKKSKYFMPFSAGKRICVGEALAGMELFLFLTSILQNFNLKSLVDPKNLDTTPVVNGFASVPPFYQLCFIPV
Cytochrome P450 3A4 (Homo sapiens), sequence (P08684 whole entry, looked up): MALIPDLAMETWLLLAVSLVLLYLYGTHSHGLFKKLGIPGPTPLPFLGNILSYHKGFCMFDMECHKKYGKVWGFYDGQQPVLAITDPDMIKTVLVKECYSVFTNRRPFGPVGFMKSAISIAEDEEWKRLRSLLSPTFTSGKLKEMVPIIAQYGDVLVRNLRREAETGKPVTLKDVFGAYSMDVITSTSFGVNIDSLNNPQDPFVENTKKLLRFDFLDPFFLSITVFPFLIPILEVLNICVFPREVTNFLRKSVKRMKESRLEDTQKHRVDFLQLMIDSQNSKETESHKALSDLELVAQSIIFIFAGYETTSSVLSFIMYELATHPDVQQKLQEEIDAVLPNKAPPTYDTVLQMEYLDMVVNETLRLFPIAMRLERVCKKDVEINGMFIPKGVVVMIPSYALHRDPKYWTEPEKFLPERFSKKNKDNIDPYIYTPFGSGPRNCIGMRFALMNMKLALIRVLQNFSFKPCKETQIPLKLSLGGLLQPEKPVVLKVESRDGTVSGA
Voltage-gated inwardly rectifying potassium channel KCNH2 (Homo sapiens), sequence (Q12809 whole entry, looked up): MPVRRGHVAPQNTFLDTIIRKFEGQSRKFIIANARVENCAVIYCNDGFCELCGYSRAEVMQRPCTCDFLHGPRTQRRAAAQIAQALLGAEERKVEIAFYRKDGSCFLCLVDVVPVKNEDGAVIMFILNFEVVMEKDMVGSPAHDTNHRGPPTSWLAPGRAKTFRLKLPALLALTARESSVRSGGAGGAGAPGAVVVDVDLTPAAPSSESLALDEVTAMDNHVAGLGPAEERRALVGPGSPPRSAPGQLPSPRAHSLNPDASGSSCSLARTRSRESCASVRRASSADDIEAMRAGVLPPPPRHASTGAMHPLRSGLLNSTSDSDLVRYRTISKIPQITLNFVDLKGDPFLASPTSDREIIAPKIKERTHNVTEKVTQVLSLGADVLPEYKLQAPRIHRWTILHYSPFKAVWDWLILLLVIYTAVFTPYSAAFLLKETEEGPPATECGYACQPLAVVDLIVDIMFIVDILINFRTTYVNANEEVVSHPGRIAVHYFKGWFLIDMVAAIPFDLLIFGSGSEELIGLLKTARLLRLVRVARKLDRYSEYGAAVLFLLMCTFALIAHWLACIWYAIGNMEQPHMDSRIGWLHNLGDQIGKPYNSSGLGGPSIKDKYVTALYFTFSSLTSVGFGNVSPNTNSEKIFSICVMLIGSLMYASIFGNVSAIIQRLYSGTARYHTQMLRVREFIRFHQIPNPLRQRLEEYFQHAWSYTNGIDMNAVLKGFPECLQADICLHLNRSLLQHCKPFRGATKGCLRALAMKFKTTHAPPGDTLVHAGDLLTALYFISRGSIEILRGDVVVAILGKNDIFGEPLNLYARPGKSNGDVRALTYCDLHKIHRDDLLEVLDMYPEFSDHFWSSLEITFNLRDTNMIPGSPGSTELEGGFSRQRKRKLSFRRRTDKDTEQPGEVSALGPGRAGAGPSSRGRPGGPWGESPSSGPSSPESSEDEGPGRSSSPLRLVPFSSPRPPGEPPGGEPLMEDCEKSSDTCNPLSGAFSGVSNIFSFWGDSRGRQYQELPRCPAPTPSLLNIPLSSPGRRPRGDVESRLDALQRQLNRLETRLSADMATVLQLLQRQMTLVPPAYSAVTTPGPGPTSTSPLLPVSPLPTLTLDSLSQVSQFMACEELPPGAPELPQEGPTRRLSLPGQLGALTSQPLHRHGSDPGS
Cytochrome P450 1A2 (Homo sapiens), sequence (P05177 whole entry, looked up): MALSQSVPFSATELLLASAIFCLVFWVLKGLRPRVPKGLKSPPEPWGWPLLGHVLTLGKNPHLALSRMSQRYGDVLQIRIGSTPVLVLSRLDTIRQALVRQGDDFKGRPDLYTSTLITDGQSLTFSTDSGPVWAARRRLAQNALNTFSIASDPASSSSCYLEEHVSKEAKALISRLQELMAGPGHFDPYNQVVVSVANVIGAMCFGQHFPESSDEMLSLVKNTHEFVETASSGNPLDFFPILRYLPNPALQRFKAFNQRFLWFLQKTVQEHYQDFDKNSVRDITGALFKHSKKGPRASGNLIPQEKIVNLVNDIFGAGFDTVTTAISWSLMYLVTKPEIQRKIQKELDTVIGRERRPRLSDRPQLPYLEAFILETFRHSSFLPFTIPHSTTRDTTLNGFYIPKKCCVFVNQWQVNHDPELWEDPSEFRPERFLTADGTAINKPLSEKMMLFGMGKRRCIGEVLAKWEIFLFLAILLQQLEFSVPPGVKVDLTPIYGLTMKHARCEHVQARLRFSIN

For `Cc1cc(C)c(O)c(C)c1`, the Potency in experiment [1] was 35.6 µM (active) and 79.6 µM (active); in experiment [2] it was 35.6 µM (active) and 28.3 µM (active). Also, the Potency entry in experiment [3] was “inactive”.

For `CC(C)=CCC/C(C)=C/C=O`, the Potency result in experiment [1] was “inactive and 79.6 µM (active)”. The Potency entry in experiment [2] and in experiment [3] was “inactive” throughout.

On to `Cc1ccncc1`, for which the Potency result in experiment [1], in experiment [2] and in experiment [3] was “inactive” in each case.

Take `CCCCCCCCCCCC(=O)N(C)CC(=O)O`: in experiment [1], the Potency is 38.7 µM (active) and the activity change, negative = inhibition was -4.94% [at 10.5 µM] (inactive). In experiment [2], the Potency result is “inactive”. In experiment [3], the Potency entry is “inactive”.

Regarding `CC/C=C(\C(=O)N[C@@H]1C(=O)N2C(C(=O)OCOC(=O)C(C)(C)C)=C(COC(N)=O)CS[C@H]12)c1csc(N)n1`, the Potency in experiment [1] was 12.3 µM (active) and 7.76 µM (active); in experiment [2], 27.5 µM (active) and inactive. The Potency entry in experiment [3] is “inactive”.

Take `CC(=O)OCc1ccc2c(c1)OCO2`: the Potency is 25.2 µM (active) and 35.6 µM (active) in experiment [1]; 2.01 µM (active) and 2.52 µM (active) in experiment [2]. Also, the Potency entry in experiment [3] is “inactive”.

Take `CCCCCNCCCCC`: the Potency entry in experiment [1], in experiment [2] and in experiment [3] was “inactive” throughout.

With `Cc1ccc(C)c(S(=O)(=O)O)c1`, the Potency result in experiment [1], in experiment [2] and in experiment [3] was “inactive” each time.

As for `Cc1nnc(NS(=O)(=O)c2ccc(N)cc2)s1`, in experiment [1], the Potency is 35.5 µM (active). Besides, the Potency result in experiment [2] and in experiment [3] was “inactive” in each case.

In the case of `Cc1cc(CC(=O)O)n(C)c1C(=O)c1ccc(Cl)cc1`, the Potency result in experiment [1], in experiment [2] and in experiment [3] was “inactive” each time.

In the case of `Cc1ccccc1C=O`, the Potency entry in experiment [1], in experiment [2] and in experiment [3] was “inactive” each time.

For the compound `O=[N+]([O-])c1ccccc1C(F)(F)F`, the Potency result in experiment [1], in experiment [2] and in experiment [3] was “inactive” each time.

On to `O=C1CCCCCCCCCCC1`, for which the Potency result in experiment [1], in experiment [2] and in experiment [3] was “inactive” each time.

For the compound `COC(=O)CCCCC(=O)OC`, the Potency entry in experiment [1], in experiment [2] and in experiment [3] was “inactive” in each case.

With `CN=C(NC#N)NCCSCc1nc[nH]c1C`, in experiment [1], the Potency was 19.8 µM (active) and 15.5 µM (active). Moreover, the Potency result in experiment [2] and in experiment [3] was “inactive” throughout.

With `OC[C@H]1O[C@@H](Oc2ccc(O)cc2)[C@H](O)[C@@H](O)[C@@H]1O`, the Potency entry in experiment [1], in experiment [2] and in experiment [3] was “inactive” in each case.

Consider `Brc1ccc(Oc2ccc(Br)cc2)cc1`, for which the Potency in experiment [1] was 35.6 µM (active); in experiment [2] it was 22.5 µM (active) and 20 µM (active).

For `COC(=O)OC`, the Potency result in experiment [1], in experiment [2] and in experiment [3] was “inactive” throughout.

As for `N#CCC(=O)O`, the Potency result in experiment [1], in experiment [2] and in experiment [3] was “inactive” throughout.

Turning to `Cc1cc(C)cc(O)c1`, the Potency entry in experiment [1] and in experiment [3] was “inactive” in each case. The Potency in experiment [2] is 35.7 µM (active) and 41.1 µM (active).

On to `O=Cc1ccc(CO)o1`, for which the Potency entry in experiment [1], in experiment [2] and in experiment [3] was “inactive” in each case.

As for `CCCCCCCCC(=O)O`, the Potency is 61.3 µM (active) and 79.6 µM (active) in experiment [1]; 38.6 µM (active) in experiment [2]. Besides, the Potency entry in experiment [3] and in experiment [4] was “inactive” throughout.

`O=[N+]([O-])c1cc(C(F)(F)F)ccc1Cl`: the Potency entry in experiment [1], in experiment [2], in experiment [3] and in experiment [4] was “inactive” each time.

On to `CN1CCCC1=O`, for which the Potency result in experiment [1], in experiment [2], in experiment [3] and in experiment [4] was “inactive” each time.

On to `O=C1C(N(CO)C(=O)NCO)N(CO)C(=O)N1CO` (stereo not given), for which the Potency result in experiment [1], in experiment [2], in experiment [3] and in experiment [4] was “inactive” in each case.

For `CC(C=O)Cc1ccc(C(C)(C)C)cc1` (stereo not given), in experiment [1], the Potency is 56.4 µM (active). Further, the Potency result in experiment [2], in experiment [3] and in experiment [4] was “inactive” each time.

For the compound `OCC(O)CS` (stereo not given), the Potency entry in experiment [1], in experiment [2], in experiment [3] and in experiment [4] was “inactive” throughout.

`CN1Cc2c(N)cccc2C(c2ccccc2)C1` (stereo not given): the Potency result in experiment [1], in experiment [2], in experiment [3] and in experiment [4] was “inactive” throughout.

Regarding `CCc1cccc(CC)c1N`, the Potency in experiment [1] is 71 µM (active); in experiment [2] it was 22.6 µM (active) and 5.64 µM (active). Moreover, the Potency result in experiment [3] and in experiment [4] was “inactive” in each case.

In the case of `OB(O)O`, the Potency result in experiment [1], in experiment [2], in experiment [3] and in experiment [4] was “inactive” throughout.

For `CCCOC(=O)NCCCN(C)C`, in experiment [1], the Potency was 63.3 µM (active) and inactive. Moreover, the Potency entry in experiment [2], in experiment [3] and in experiment [4] was “inactive” in each case.

`CC(=O)OC/C=C(\C)CCC=C(C)C`: the Potency entry in experiment [1] was “inactive and 39.9 µM (active)”; in experiment [4] it was “inactive and 31.7 µM (active)”. Further, the Potency entry in experiment [2] and in experiment [3] was “inactive” each time.

As for `NC(N)=S`, the Potency result in experiment [1], in experiment [2], in experiment [3] and in experiment [4] was “inactive” throughout.

For `Cc1ccc(C(C)C)cc1`, the Potency result in experiment [1], in experiment [2], in experiment [3] and in experiment [4] was “inactive” each time.

Turning to `CCCCCC(C)=O`, the Potency result in experiment [1], in experiment [2], in experiment [3] and in experiment [4] was “inactive” each time.

Turning to `CCCCCCCC(=O)O`, the Potency entry in experiment [1], in experiment [2], in experiment [3] and in experiment [4] was “inactive” throughout.

For `CCCCCCCCCCCCCC(=O)O`, the Potency entry in experiment [1], in experiment [3] and in experiment [4] was “inactive” each time. Besides, the Potency result in experiment [2] is “inactive and 71 µM (active)”.

With `COc1cc(NC(=O)CC(C)=O)c(OC)cc1Cl`, the Potency in experiment [1] is 40.1 µM (active) and 39.9 µM (active); in experiment [2], 3.57 µM (active) and 5.64 µM (active); in experiment [4], 14.2 µM (active) and 15.9 µM (active). For the same compound, the Potency result in experiment [3] was “inactive”.

With `CC(=O)CC(=O)N(C)C`, the Potency result in experiment [1], in experiment [2], in experiment [3] and in experiment [4] was “inactive” in each case.
